Assay results reported in paper PMC5540273 (PLoS ONE, 2017).

What follows are compounds tested on MYO3A. Conditions: concentration: 1 μM, replicates: in singlicate; n = 1.
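Note: KINOMEscan kinase panel screen.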

Structure (SMILES)	%Inh [%]
O=C(O)C(F)(F)F.O=C(O)C(F)(F)F.O=c1[nH]ccc2nc(N[C@@H]3CCCNC3)nc(Nc3ccc(S(=O)(=O)N4CCOCC4)cc3)c12 [GSK2177277]	52
COc1cc(Nc2nccc(N3CCC(NC(=O)c4cc5ccccc5s4)C3)n2)cc(OC)c1OC (stereo not shown) [GSK1379760]	17
CN1CCN(Cc2cccc(-c3ccc4c(Nc5ccc(Oc6ccccc6)cc5)ccnc4c3)c2)CC1 [GW578342]	28
Fc1ccc(-c2ncn(C3CCNCC3)c2-c2ccnc(Oc3ccc(-c4ccccc4)cc3)n2)cc1 [SB-245391]	24
Cc1ccc(S(=O)(=O)Nc2ccc(Nc3nccc(Nc4cccc5[nH]ncc45)n3)cc2)cc1 [GSK581271]	9
COC(=O)Nc1nc2ccc(Oc3ccc(NC(=O)Nc4cc(C(F)(F)F)ccc4F)cc3)cc2n1C.Cl [GW692089]	17
O=C(Nc1n[nH]c2nc(-c3ccc(O)cc3)ccc12)C1CC1 [SB-710363]	62
CNC(=O)c1ccccc1Nc1nc(Nc2ccc(N3CCOCC3)cc2)ncc1Cl.Cl [GSK1576028]	48
Cl.NC(=O)c1cccc(Nc2nccc(Nc3ccc(Oc4c(Cl)cccc4Cl)c(Cl)c3)n2)c1 [GW659009]	0
COc1cc(Nc2nccc(-c3c(-c4cccc(NC(=O)c5c(F)cccc5F)c4)nn4ccccc34)n2)cc(OC)c1OC [GSK323521]	26
Cn1cc(-c2ccc3c(c2)CCN3C(=O)Cc2cccc(F)c2)c2c(N)ncnc21 [GSK2603358]	51
Cc1cccc(Nc2nc(N[C@H]3CCNC3)ncc2C(N)=O)c1.Cl [GSK2197149]	2
c1ccc(-c2n[nH]cc2Nc2ccnc3ccccc23)nc1 [GW694077]	25
CN(C)Cc1ccc(-c2ccc3c(Nc4ccc(Oc5ccccn5)cc4)ccnc3c2)o1 [GW567148]	0
CCS(=O)(=O)c1ccc(OC)c(Nc2nccc(-c3c(-c4cccc(NC(=O)c5c(F)cccc5F)c4)nn4ncccc34)n2)c1 [GSK326180]	30
COc1cccc(C2=C(Nc3ccc(Cl)c(C(=O)O)c3)C(=O)NC2=O)c1 [SB-390769]	20
COc1cccc(NC(=O)NC2CCN(c3ccnc(Nc4cc(OC)c(OC)c(OC)c4)n3)C2)c1 (stereo not shown) [GSK1379763]	12
Cc1ccc(C)c(NC(=O)NC2CCN(c3ccnc(Nc4ccc(F)cc4)n3)C2)c1 (stereo not shown) [GSK1379720]	5
Cc1ccc(F)c(C(=O)Nc2cccc(-c3nn4ccccc4c3-c3ccnc(Nc4cccc(F)c4)n3)c2)c1F [GSK361061]	10

Structure (SMILES)	%Inh [%]
Cc1occc1-c1ncc(OC[C@@H](N)Cc2c[nH]c3ccccc23)cc1-c1ccc2[nH]nc(C)c2c1.O=C(O)C(F)(F)F [GSK682037]	75
COc1ccc(Nc2nccc(N3CCC(NC(=O)Nc4cccc(OC)c4)C3)n2)cc1 (stereo not shown) [GSK1379742]	0
CC(=O)N1CCN(c2ccc(Nc3nccc(-c4sc(C(C)C)nc4-c4cccc(NS(=O)(=O)c5cccc(Cl)c5)c4)n3)cn2)CC1 [GSK1660437]	12
Nc1ncnc2c1nc(-c1ccccc1)n2-c1ccccc1 [SKF-97293]	13
O=C(NC1CCN(c2ccnc(Nc3ccc(F)cc3)n2)C1)c1cc2ccccc2s1 (stereo not shown) [GSK1379716]	36
COc1cccc(C(=O)Nc2cccc(Oc3ccc4nc(NC(=O)C5CC5)cn4n3)c2)c1	14
Cl.Cl.NCC(C(=O)Nc1cc(Br)c(-c2ccnc3[nH]ccc23)s1)c1ccccc1 (stereo not shown) [GSK1269851]	0
Cn1cc(-c2ccc3c(c2)CCN3C(=O)Cc2cccc(Cl)c2)c2c(N)ncnc21 [GSK2606590]	43
COc1cc(Nc2ncc3c(C)nc(-c4cc5ccccc5[nH]4)n3n2)cc(OC)c1OC [GW869516]	0
O=C(Nc1cccc(-c2nn3ccccc3c2-c2ccnc(Nc3cccc(F)c3)n2)c1)c1c(F)ccc(F)c1Cl [GSK357952]	0
C[C@@H](Oc1cc(-n2cnc3cc(-c4ccnc(NCCS(C)(=O)=O)c4)ccc32)sc1C(N)=O)c1ccccc1Cl [GSK907232]	13
COc1cccc(-c2ccc3c(NC(=O)C4CC4)n[nH]c3n2)c1 [SB-710903]	45
Cc1ccc(C(=O)N2CC[C@@H](O)C2)cc1-n1c(C)cc(OCc2ccc(F)cc2F)c(Br)c1=O	0
Cl.c1ccc(-c2ccc3c(Nc4ccc5[nH]ccc5c4)ccnc3c2)nc1 [GW440138]	23
CCc1ccc(-c2ccc3c(c2)-c2c(cnn2C)S(=O)(=O)N3C)cc1	16
COc1ccc(Nc2nccc(NCCNC(=O)c3cc4ccccc4s3)n2)cc1 [GSK1379896]	5
Nc1ncc(-c2ccc3nccc(-c4ccncc4)c3c2)cc1S(=O)(=O)N1CCOCC1 [GSK1627798]	0
O=C(Nc1n[nH]c2cc(-c3ccoc3)ccc12)C1CC1 [SB-738481]	0
